VP16 counter = inhibits Gal4-VP16 luciferase reporter, ROR gamma counter-screen; Drosophila S2 Gal4-VP16 UAS-luciferase, luminescence, 20 h; Potency, µM (top dose mostly 53.6 µM), for the others: top-dose activity, negative = inhibition, most hits filed as inhibitors; 310,000 tested, 3.5% active;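 also: Gal4-VP16 expression switched on by copper sulfate through the metallothionein promoter; nearly all actives have a fitted effect of over 50% in size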
DT40 TDP1 no CPT = qHTS for Inhibitors of human tyrosyl-DNA phosphodiesterase 1 (TDP1): qHTS in cells in absence of CPT; DT40 Tdp1-/- hTDP1 cells, no CPT, ATP luminescence, 48 h; AID 686978, 2013; Potency, µM (doses to about 46.2 µM), for the others: top-dose activity change, negative = growth inhibition, most hits filed as inhibitors; 420,000 tested, 15% active; also: nearly all actives have a fitted effect of over 55% in size
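Chicken DT40 Tdp1-/- cells stably complemented with human TDP1 were seeded at 400 cells/well with DMSO in place of 20 nM camptothecin. After compound pinning, cells grew at least 48 hr at 37 °C; viability read by CellTiter-Glo luminescence.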
RORg inh = blocks mouse ROR gamma transcriptional activity; Drosophila S2 Gal4-RORgamma UAS-luciferase reporter, 20 h; Potency, µM (series often up to 53.6 µM), for inactives: at the highest dose activity change, negative = inhibition, usual class: inhibitors; 310,000 tested, 5.4% active; AID 2551; also: nearly all actives have a fitted effect of over 60% in size
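Read-out: Photinus luciferase luminescence; inhibitors lower reporter signal. Insect Schneider cells with Gal4-ROR gamma fusion under metallothionein promoter, UAS reporter; 700 uM final copper sulfate induction, 20 hr, ambient temperature.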
TDP1 block = inhibitors of human tyrosyl-DNA phosphodiesterase TDP1; AID 485290; Q9NUW8; 350,000 tested, 0.28% active; recombinant TDP1, AlphaScreen DNA substrate cleavage; Potency, µM (top dose mostly 130 µM), for inactives: at the top dose activity change, negative = inhibition, hits mostly inhibitors; also: nearly all actives have a fitted effect of over 40% in size
Target sequence (Q9NUW8 whole entry, looked up): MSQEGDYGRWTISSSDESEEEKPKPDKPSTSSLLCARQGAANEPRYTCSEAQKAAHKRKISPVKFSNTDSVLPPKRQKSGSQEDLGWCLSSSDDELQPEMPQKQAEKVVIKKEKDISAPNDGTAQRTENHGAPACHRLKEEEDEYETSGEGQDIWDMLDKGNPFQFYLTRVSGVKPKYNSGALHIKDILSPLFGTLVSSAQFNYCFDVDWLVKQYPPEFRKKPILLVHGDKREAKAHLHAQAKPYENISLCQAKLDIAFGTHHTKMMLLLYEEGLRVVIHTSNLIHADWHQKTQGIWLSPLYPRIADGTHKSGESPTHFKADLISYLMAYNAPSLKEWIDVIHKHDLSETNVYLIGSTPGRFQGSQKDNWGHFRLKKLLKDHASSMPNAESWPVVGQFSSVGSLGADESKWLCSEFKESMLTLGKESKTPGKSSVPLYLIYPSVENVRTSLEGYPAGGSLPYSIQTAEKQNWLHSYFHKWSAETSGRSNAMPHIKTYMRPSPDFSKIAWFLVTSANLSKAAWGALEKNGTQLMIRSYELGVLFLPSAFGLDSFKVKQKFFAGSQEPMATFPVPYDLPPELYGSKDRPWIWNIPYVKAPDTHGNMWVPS
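E. coli-derived human Tdp1, 1 nM final. Cpd preinc 15 min RT; substrate 15 nM final, 5 min RT; AS bead mix 10 ug/ml final, 10 min RT. Signal loss = tyrosine-FITC cleavage. No-enzyme wells = max signal.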
TDP1 cell CPT = DT40-hTDP1 cell growth loss with CPT | chicken DT40 Tdp1-/-;hTDP1 cells + 20 nM CPT, ATP luminescence, 48 h | Potency, µM (highest dose often 46.2 µM), inactives show at the highest dose activity change, negative = growth inhibition, most hits filed as inhibitors | 420,000 tested, 12% active | AID 686979; also: nearly all actives have a fitted effect of over 55% in size
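Chicken DT40 Tdp1-/- cells complemented with human TDP1, 400 cells/well, exposed to compounds plus 20 nM camptothecin for at least 48 h at 37 C; viability read as ATP content by CellTiter-Glo luminescence.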
* marks the source's active call; other numbers are inactive results; ? = inconclusive; . = no result given; [ ] = dose if it differs, or a comment. Compounds with a hit are over-represented: about 19% of the library has one in this group of screens. Calls follow the shape of the dose curve; as a rule, active = well fitted curve in the direction sought with a large enough effect; inconclusive = small, poorly fitted or top-dose-only effect, or another doubt; inactive = no such curve, though single readings can be large; an effect the other way counts as inactive or inconclusive. % is scaled to controls: 0 for no effect and ±100 for the full control effect; potency is read from the fitted curve at half-maximal effect.

SMILES | VP16 counter | DT40 TDP1 no CPT | RORg inh | TDP1 block | TDP1 cell CPT
O=C(CN1CCN(C(=O)CNC(=O)c2ccc(N3CCCC3=O)cc2)CC1)Nc1cccc(F)c1 | . | -4.4% | . | . | 0.9%
O=[N+]([O-])c1cccc(-c2ccc(/C=N/n3c(-c4ccccc4)n[nH]c3=S)o2)c1 | 10µM* | -0.7% | -26.8% | 10.5% | 0.8%
COc1ccc(OC)c(NC(=O)c2cc3oc4ccccc4c3cc2O)c1 | ? | 16.4µM* | -12.1% | -2.9% | ?
C=CCn1c(-c2ccccc2[N+](=O)[O-])n[nH]c1=S | ? | -16.7% | 3.16µM* | -8.6% | -4.9%
C=CCCN([C@@H](C)C(=O)OC)S(=O)(=O)c1ccccc1Br | -8.5% | ? | -26.9% | . | -20.0%
COc1ccccc1N1CCN(C(=O)c2ccc3nc(-c4ccco4)c(-c4ccco4)nc3c2)CC1 | 17.8% | 20.6µM* | -19.9% | 6.7% | ?
Cc1ccc(S(=O)(=O)N(C)C)cc1N | -2.0% | -9.0% | -43.1% | -2.7% | -0.6%
O=C(CN(C1CC1)S(=O)(=O)c1ccc(S(=O)(=O)NC2CCCCC2)cc1)Nc1ccccc1 | 1.5% | ? | ? | 4.4% | ?
COc1cc2c(cc1OC)CN(C(=O)CCOc1ccccc1)CC2 | -19.7% | 18.4µM* | -12.0% | 0.1%[0.0935 µM] | ?
COCCn1c(SCC(=O)N2CCc3ccccc3C2)nc2ccccc2c1=O | -6.4% | ? | 27.6% | 5.4% | 20.6µM*
O=C(CSc1nc2ccccc2[nH]1)NCc1ccccc1 | -11.7% | -18.6% | 37.2% | 5.6% | -0.7%
COc1ccc(-c2noc(-c3ccc(NC4CCCCC4)c([N+](=O)[O-])c3)n2)cc1OC | . | ? | . | 11.4% | 20.6µM*
CCCCCn1c(SCC(=O)c2ccccc2)nc2cc(C(=O)NCc3ccco3)ccc2c1=O | -8.9% | 0.7% | 2.0% | 3.8% | -0.9%
CCCCCCN1C[C@H](O)[C@@H](n2cc(COC(=O)c3ccccc3)nn2)C[C@@H]1c1ccc(C)cc1 | . | 16.4µM* | . | . | ?
CCN1CCN(c2nc(-c3ccccc3)nc3ccccc23)CC1 | -12.2% | 29.1µM* | ? | 0.0% | ?
Cc1ccc(NC(=S)NC(=O)C2CC2)c(C)c1 | 7.08µM* | -0.3% | 5.01µM* | 0.5% | -11.3%
O=C(NC(=S)N1CCN(c2ccc(Cl)cc2[N+](=O)[O-])CC1)c1cccs1 | . | 20.6µM* | 0.282µM* | -4.1% | 9.2µM*
CN1CC(=O)NC1=NC(=O)C12CC3CC(CC(C3)C1)C2 | 3.98µM* | 18.4µM* | 2.24µM* | 0.0% | ?
Cn1c(=O)c2[nH]c(Cc3ccsc3)nc2n(C)c1=O | . | -16.4% | . | . | -14.3%
NC(=O)C1CCCN(C(=O)c2ccc3oc(Cc4ccc(Cl)cc4)nc3c2)C1 (configuration not stated) | 3.9% | 6.6% | 9.4% | 0.7% | -1.2%
CCOC(=O)N1CCN(C(=S)Nc2cc(OC)c(OC)cc2C(=O)OC)CC1 | 5.0% | -18.5% | -22.4% | 3.0% | -7.9%
Nc1nc(N)nc(-c2cc(F)ccc2O)n1 | . | ? | . | -0.6% | ?
Cc1ccc(CCNC(=O)CCCn2c(=O)c3cccn3c3ccc(F)cc32)cc1 | . | 16.4µM* | . | -5.2% | ?
O=C(C[C@@H]1C/C=C\C[C@H](Cc2ccc(F)cc2)C(=O)OC[C@@H](c2ccccc2)NC1=O)NCCO | . | ? | . | 1.9% | ?
CC(C)Cn1cc(NC(=O)N2CCN(c3ccccc3F)CC2)c2ccccc2c1=O | . | ? | . | -3.2% | ?
SMILES | VP16 counter | DT40 TDP1 no CPT | RORg inh | TDP1 block | TDP1 cell CPT
CC(C)CCOc1ccc(C(CC(N)=O)C(=O)O)cc1 (configuration not stated) | -3.7% | 6.5% | -13.3% | 1.4% | 0.7%
Oc1c(C(c2cccs2)N2CCN(c3cccc(Cl)c3)CC2)sc2ncnn12 (configuration not stated) | -3.0% | 23.1µM* | -0.5% | 13.0% | ?
O=C(Nc1nc2c(s1)CN(Cc1ccccc1)CC2)C1CCCC1 | 26.9% | ? | 10.0% | 10.0% | ?
O=C(NCc1ccccc1)C1CCCN(C(=O)NCc2ccccc2)C1 (configuration not stated) | 22.1% | 4.4% | -29.3% | 2.9% | 1.46µM*
Cn1cc(-c2csc(C(C)(O)c3cccc(F)c3)n2)cn1 (configuration not stated) | . | -12.2% | . | . | -9.1%
CCOCCCn1c(SCC(=O)Nc2ccc(OC)cc2)nc2ccccc2c1=O | 5.1% | 18.4µM* | 23.3% | . | ?
COC(=O)c1cccc(NS(C)(=O)=O)c1C | 2.2% | -5.3% | 0.4% | 4.0% | 2.7%
CCc1ccc(OCc2n[nH]c(=S)n2Cc2ccccc2)cc1 | -2.3% | ? | -1.8% | 0.0% | ?
N/C(=N/OC(=O)c1cccc([N+](=O)[O-])c1)c1cccc([N+](=O)[O-])c1 | -9.8% | -26.6% | 6.1% | 0.0% | -23.5%
Cc1ccc(C(=O)Cn2c(NCCO)nc3ccccc32)cc1 | -7.4% | ? | -5.2% | 9.6% | 3.0%
CC(C)(C)Cn1nc(-c2ccc(Cl)cc2)c2c(N)ncnc21 | 1.2% | ? | 5.6% | ? | 8.41µM*
CC(O)[C@@H](NC(=O)C1CCC(CNC(=O)[C@H](Cc2ccccc2)NC(=O)OC(C)(C)C)CC1)C(=O)O (some centres not stated) | 2.3% | 7.3% | -15.1% | . | -2.8%
CCCCNc1c(-c2cccc(-c3cc(C(C)=O)cs3)c2)nc2ccc(C)cn12 | . | 13µM* | . | 7.8% | 16.4µM*
O=C(NCCNC(=O)c1ccccn1)c1ccc(-c2ccccc2)cc1 | -3.1% | 20.6µM* | ? | . | -7.6%
COc1ccc(C)cc1NC(=O)CSc1ccc(-c2ccccn2)nn1 | 2.4% | 20.6µM* | 16.8% | 4.8% | ?
CNC(=O)CC1C(=O)N(c2ccc(F)cc2)C(=S)N1NC(=O)c1ccc(Br)cc1 (configuration not stated) | ? | -27.6% | -41.5% | . | -24.6%
Cc1ccc(-n2c(CNc3cccc(Cl)c3)n[nH]c2=S)cc1 | -14.8% | -5.7% | ? | 5.0% | 3.1%
CCCn1c(C)nc2c(NCc3ccccc3)nc(C)nc21 | 10.0% | . | 0.6% | 6.3% | .
O=c1[nH]n(Cc2ccccc2)c(=O)c2ccccc12 | 5.0% | 8.91µM* | ? | 0.0% | ?
C=C1C=C(C(F)F)n2ncc(C(=O)NCc3ccccc3OC)c2N1 | . | ? | . | . | 10µM*
CCOC(=O)c1c(-c2ccc(C)cc2)csc1NC(=O)CCN1CCOCC1 | -0.1% | 23.1µM* | 3.4% | -4.2% | ?
Cc1cc(C(=O)Nc2nc3ccc(S(C)(=O)=O)cc3s2)c(C)o1 | ? | -25.7% | 1.12µM* | 5.5% | ?
O=[N+]([O-])c1cccc(-c2nc3ccc([N+](=O)[O-])cc3[nH]2)c1 | 0.0% | 20.6µM* | ? | 0.0% | 10.3µM*
COc1ccccc1-c1cnc(C(O)c2ccccc2)[nH]1 (configuration not stated) | . | ? | . | . | -25.9%
CCc1ccc(CN2CCN(C(=O)c3ccco3)CC2)cc1 | 16.3% | -17.1% | -1.4% | . | ?

Assay outcomes from PubChem.
